PubChem BioAssay (NCI)
About 83,000 compounds went through this panel and 20% of them were active in at least one assay; those are over-represented in the sample as a whole.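 96-well plates, one dose, 48 hours. Percent growth reported; active if below 10.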 The source made the active and inactive calls.

Tests used:
Test in all cases: NCI-60 one-dose screen, 48 h (100 = growth as untreated, 0 = no growth, -100 = all killed)
HCT-15 colon = settings: 10 µM unless noted
HT29 colon = settings: 10 µM unless noted
SNB-75 CNS = settings: 10 µM unless noted
SNB-19 CNS = settings: 10 µM unless noted
U251 CNS = settings: 10 µM unless noted
PC-3 prostate = settings: 10 µM unless noted
UACC-62 melanoma = settings: 10 µM unless noted
SK-MEL-28 melanoma = settings: 10 µM unless noted
SK-MEL-2 melanoma = settings: 10 µM unless noted
EKVX NSCLC = settings: 10 µM unless noted
SN12C renal = settings: 10 µM unless noted
UO-31 renal = settings: 10 µM unless noted
TK-10 renal = settings: 10 µM unless noted
ACHN renal = settings: 10 µM unless noted
CAKI-1 renal = settings: 10 µM unless noted
A498 renal = settings: 10 µM unless noted
CCRF-CEM leukemia = settings: 10 µM unless noted
SK-MEL-5 melanoma = settings: 10 µM unless noted
MOLT-4 leukemia = settings: 10 µM unless noted
LOX IMVI melanoma = settings: 10 µM

Measured: growth

CC(=O)NNc1ccc2nnc(-c3ccccc3)n2n1
inactive: HCT-15 colon 103% | HT29 colon 129% | SNB-75 CNS 90.3% | SNB-19 CNS 97.3% | U251 CNS 101% | PC-3 prostate 107% | UACC-62 melanoma 98.6% | SK-MEL-28 melanoma 107% | SK-MEL-2 melanoma 102% | EKVX NSCLC 95.9% | SN12C renal 97.1% | UO-31 renal 88.5% | TK-10 renal 106% | ACHN renal 104% | CAKI-1 renal 90.9% | A498 renal 108% | CCRF-CEM leukemia 108%

Cc1cc2nc3c4ccccc4n(CC4=NCCN4)c3nc2cc1C
active: HCT-15 colon 0.357% | HT29 colon -74.3% | U251 CNS -72.5% | SK-MEL-5 melanoma -91.7% | UACC-62 melanoma -91.2% | SK-MEL-28 melanoma -93.5% | SN12C renal -6.68% | UO-31 renal -95.2% | ACHN renal -100% | CAKI-1 renal -70% | MOLT-4 leukemia -19.4%
inactive: SNB-75 CNS 25.1% | SNB-19 CNS 15.8% | SK-MEL-2 melanoma 66.7% | EKVX NSCLC 60.4% | TK-10 renal 64.4% | A498 renal 63.8%

COc1cc2c(c(OC)c1OC)C(=O)CC(c1cccc(NC(=O)c3cc([N+](=O)[O-])ccc3Cl)c1)O2 (centres undefined)
active: HCT-15 colon -0.987% | ACHN renal 6.5%
inactive: HT29 colon 23.2% | SNB-75 CNS 12.9% | SNB-19 CNS 52.6% | U251 CNS 30.7% | SK-MEL-5 melanoma 23.3% | UACC-62 melanoma 45.2% | SK-MEL-28 melanoma 34.1% | SK-MEL-2 melanoma 15% | EKVX NSCLC 52.3% | SN12C renal 24% | UO-31 renal 29.9% | TK-10 renal 65.8% | CAKI-1 renal 20.8% | A498 renal 131% | CCRF-CEM leukemia 22.8% | MOLT-4 leukemia 14.4%

COc1cc2c(c(OC)c1OC)C(=O)CC(c1cccc(NC(=O)c3cc(NC(=O)[C@H](CO)NC(=O)OC(C)(C)C)ccc3Cl)c1)O2 (some centres undefined)
inactive: HCT-15 colon 35.4% | HT29 colon 15.7% | SNB-75 CNS 54.8% | SNB-19 CNS 45% | U251 CNS 25.4% | SK-MEL-5 melanoma 14.3% | UACC-62 melanoma 40.2% | SK-MEL-28 melanoma 21% | SK-MEL-2 melanoma 11.7% | EKVX NSCLC 62.2% | SN12C renal 27.1% | UO-31 renal 48.8% | TK-10 renal 78.9% | ACHN renal 46.1% | CAKI-1 renal 31.2% | A498 renal 91.5% | CCRF-CEM leukemia 21.8% | MOLT-4 leukemia 12.5%

CN(C)c1nc(NCCNS(=O)(=O)c2ccc(C(=O)/C=C/c3ccc(C(F)(F)F)cc3)cc2)nc(Nc2ccc(F)cc2)n1
active: HCT-15 colon -92.5% | HT29 colon -94% | U251 CNS -99.2% | UACC-62 melanoma -5.71% | SK-MEL-28 melanoma -80% | SK-MEL-2 melanoma -7.74% | SN12C renal -99.1% | ACHN renal 1.99% | CAKI-1 renal 4.56%
inactive: SNB-75 CNS 54.6% | SNB-19 CNS 25.2% | SK-MEL-5 melanoma 16.2% | EKVX NSCLC 13.6% | UO-31 renal 25.5% | TK-10 renal 26.2% | A498 renal 49.6% | CCRF-CEM leukemia 10.1%

NS(=O)(=O)c1ccc(NNC(=O)CCC(=O)c2ccccc2)cc1
inactive: HCT-15 colon 104% | HT29 colon 104% | SNB-75 CNS 91.9% | SNB-19 CNS 98.3% | U251 CNS 101% | SK-MEL-5 melanoma 99.1% | UACC-62 melanoma 99.9% | SK-MEL-28 melanoma 112% | SK-MEL-2 melanoma 107% | EKVX NSCLC 103% | SN12C renal 92.5% | UO-31 renal 84% | TK-10 renal 109% | ACHN renal 101% | CAKI-1 renal 90.2% | A498 renal 94.2% | CCRF-CEM leukemia 75.1% | MOLT-4 leukemia 89.8%

COc1ccc(C2=NN(c3ccccc3)C(c3ccc(OCc4ccccc4)c(OC)c3)C2)cc1OC (centres undefined)
inactive: HCT-15 colon 93.8% | HT29 colon 86.6% | SNB-75 CNS 97.3% | SNB-19 CNS 98.9% | U251 CNS 108% | PC-3 prostate 92.7% | UACC-62 melanoma 85.1% | SK-MEL-2 melanoma 86.5% | EKVX NSCLC 93% | SN12C renal 100% | UO-31 renal 86.8% | TK-10 renal 120% | ACHN renal 99.4% | CAKI-1 renal 88.7% | A498 renal 118%

COc1ccc(NC(=O)Cn2c3c(sc2=O)[C@H]2[C@@H](O)[C@@H](O)[C@H](O)[C@@H]2CS3)cc1
inactive: HCT-15 colon 104% | HT29 colon 110% | SNB-75 CNS 88.5% | SNB-19 CNS 106% | U251 CNS 99.7% | SK-MEL-5 melanoma 106% | UACC-62 melanoma 99.8% | SK-MEL-28 melanoma 103% | SK-MEL-2 melanoma 101% | EKVX NSCLC 97.4% | SN12C renal 98.8% | UO-31 renal 90.2% | TK-10 renal 112% | ACHN renal 96.6% | CAKI-1 renal 97.2% | A498 renal 111% | MOLT-4 leukemia 108%

Cc1cc2nc3c([nH]c2cc1C)c1ccc(=O)cc1n3CCN(C)C
active: MOLT-4 leukemia 5.98%
inactive: HCT-15 colon 19.3% | HT29 colon 23.4% | SNB-75 CNS 63.2% | SNB-19 CNS 38.2% | U251 CNS 40% | SK-MEL-5 melanoma 41.5% | UACC-62 melanoma 65.8% | SK-MEL-2 melanoma 73.4% | EKVX NSCLC 76.7% | SN12C renal 37.7% | UO-31 renal 12.5% | TK-10 renal 105% | ACHN renal 20.4% | CAKI-1 renal 19.9% | A498 renal 111%

NS(=O)(=O)c1ccc(-n2cc(-c3cccc(NC(=O)c4cc(N5CCOCC5)cc(C(F)(F)F)c4)c3)nn2)cc1
inactive: HCT-15 colon 105% | HT29 colon 103% | SNB-75 CNS 33.1% | SNB-19 CNS 40.8% | PC-3 prostate 70.6% | LOX IMVI melanoma 46.8% | SK-MEL-28 melanoma 36.9% | SK-MEL-2 melanoma 61.9% | EKVX NSCLC 70.5% | SN12C renal 35.1% | UO-31 renal 80.3% | TK-10 renal 86.3% | ACHN renal 80.4% | CAKI-1 renal 57% | A498 renal 104% | CCRF-CEM leukemia 93.9%
active: U251 CNS 7.62%

CN(C)CCn1c2ccccc2c2nc3cc(C(F)(F)F)ccc3nc21
inactive: HCT-15 colon 19.4% | HT29 colon 27.6% | SNB-75 CNS 44.5% | SNB-19 CNS 36.4% | U251 CNS 38.1% | SK-MEL-5 melanoma 28.3% | UACC-62 melanoma 44.8% | SK-MEL-28 melanoma 44.4% | SK-MEL-2 melanoma 56.4% | EKVX NSCLC 64.3% | SN12C renal 21.7% | UO-31 renal 11.9% | TK-10 renal 108% | ACHN renal 13.5% | CAKI-1 renal 11% | A498 renal 75.8%

COc1cc(-c2nc3cc(Cl)c(Cl)cc3[nH]2)ccc1OCc1nnc(-c2cccs2)o1
inactive: HCT-15 colon 25.8% | HT29 colon 58.2% | SNB-75 CNS 114% | SNB-19 CNS 65.8% | U251 CNS 71.1% | SK-MEL-5 melanoma 44.6% | UACC-62 melanoma 21.3% | SK-MEL-28 melanoma 31.4% | SK-MEL-2 melanoma 65.7% | EKVX NSCLC 91.3% | SN12C renal 33.7% | UO-31 renal 62.5% | TK-10 renal 125% | ACHN renal 36% | CAKI-1 renal 67.7% | A498 renal 121% | CCRF-CEM leukemia 91.8% | MOLT-4 leukemia 62.8%

O=C(NNc1nc2cc(C(F)(F)F)ccc2n2cccc12)c1cnccn1
active: HCT-15 colon -49.6% | HT29 colon 2.58% | SNB-75 CNS -69.4% | SNB-19 CNS -56.6% | U251 CNS -95.5% | PC-3 prostate -54.8% | UACC-62 melanoma -41.1% | LOX IMVI melanoma -67% | SK-MEL-2 melanoma -73.1% | EKVX NSCLC -83.2% | SN12C renal -59.9% | UO-31 renal -64.6% | TK-10 renal -91.8% | ACHN renal -97.5% | CAKI-1 renal -87.6% | A498 renal -92.7% | CCRF-CEM leukemia 6.27%

CSc1ccc(C(=O)Nc2ccc3nn(/C(C#N)=C/c4ccccn4)nc3c2)cc1
active: HCT-15 colon -70.1% | HT29 colon -88.6% | SNB-19 CNS -70.9% | U251 CNS -84.1% | SK-MEL-5 melanoma -54.9% | UACC-62 melanoma -91.2% | SK-MEL-28 melanoma -83.5% | SK-MEL-2 melanoma -77.8% | EKVX NSCLC -96.3% | SN12C renal -45.5% | UO-31 renal -100% | TK-10 renal -96.7% | ACHN renal -96% | CAKI-1 renal -42.9% | CCRF-CEM leukemia -33.8% | MOLT-4 leukemia -24.9%
inactive: SNB-75 CNS 33.1% | A498 renal 56.8%

COc1ccc(/C=N/NC(=O)Cn2nc(Cc3ccc(OC)cc3)c3onc(C)c3c2=O)cc1
active: CAKI-1 renal -27.2%
inactive: HCT-15 colon 70.2% | HT29 colon 38.1% | SNB-75 CNS 26.9% | SNB-19 CNS 56.3% | U251 CNS 54.6% | SK-MEL-5 melanoma 91.6% | UACC-62 melanoma 48.5% | LOX IMVI melanoma 10.6% | SK-MEL-28 melanoma 29.8% | SK-MEL-2 melanoma 78.9% | EKVX NSCLC 61.5% | SN12C renal 27.5% | UO-31 renal 44.6% | TK-10 renal 79.4% | ACHN renal 12.8% | A498 renal 48.1% | CCRF-CEM leukemia 75.5% | MOLT-4 leukemia 78.7%

Cc1cnc(C(=O)NNc2nc3cc(F)ccc3n3c(C(=O)N4CC5CC(C4)N5)ccc23)cn1
active: UACC-62 melanoma 2.81%
inactive: HCT-15 colon 32.4% | HT29 colon 41.5% | SNB-75 CNS 71.6% | SNB-19 CNS 35.2% | U251 CNS 22.9% | PC-3 prostate 47.2% | LOX IMVI melanoma 16% | SK-MEL-28 melanoma 30.3% | SK-MEL-2 melanoma 53% | EKVX NSCLC 23.1% | SN12C renal 32.1% | UO-31 renal 23.3% | TK-10 renal 41.2% | ACHN renal 15.6% | CAKI-1 renal 23.1% | A498 renal 88.6% | CCRF-CEM leukemia 17%

CC(=O)N1CCN(Cc2ccc3c(NNC(=O)c4cnccn4)nc4cc(F)ccc4n23)CC1
active: UACC-62 melanoma 9.03% | CCRF-CEM leukemia 9.27%
inactive: HCT-15 colon 30.3% | HT29 colon 35.9% | SNB-75 CNS 65.7% | SNB-19 CNS 25.4% | U251 CNS 13.1% | PC-3 prostate 40.9% | LOX IMVI melanoma 10.3% | SK-MEL-28 melanoma 30.4% | SK-MEL-2 melanoma 43.5% | EKVX NSCLC 16.2% | SN12C renal 21.4% | UO-31 renal 10.6% | TK-10 renal 30.3% | ACHN renal 11% | CAKI-1 renal 13.1% | A498 renal 50.2%
